TROY NFkB inh: inhibitors of TROY-dependent NF-kB signaling; actives 0.98% (n = 360,000); Q293 LMP1-TROYcd NF-kB luciferase reporter, 4 h; inhibition, % at 10 µM; AID 1347056;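 active means compounds whose plate-normalised and pattern-corrected inhibition of the luciferase reporter signal at the single screening dose is 50% or more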
HSF-1 act: increases HSF-1 driven luciferase reporter signal; NIH3T3-HGL HSF-1 luciferase reporter, MG132, 8 h; 100% = twice DMSO control signal; activation, % at 9 µM; actives 1.7% (n = 300,000); AID 504408;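 active means mean replicate activation of at least 50% with a set share of replicates each reaching 50%; inconclusive means only one of those two conditions met; inactive means mean below 50% and too few replicates reaching it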
LMP1 NFkB inh: Epstein-Barr LMP1 NF-kappaB reporter inhibition; actives 0.69% (n = 350,000); AID 504558; inhibition, % at 12.5 µM; LMP1-induced NF-kappaB luciferase reporter cells, luminescence; in the data active means inhibition above about 41%; inconclusive means no clear call, values can overlap the other calls
HSF1 inh: HSF1 inhibition | activity change, negative = inhibition, % at 7.5 µM (by protocol) | actives 0.77% (n = 300,000) | NIH3T3-HGL HSE-luciferase, MG132-induced, luminescence 8 h; active compounds read low;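 active means more than half of replicate wells show activity change below -50%, luminescence cut by over half; inconclusive means some wells, but at most half, below -50%; inactive means no replicate well below -50%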;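 further: luciferase reports HSF-1 transcriptional activity via heat shock element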
LGR2 antag: inhibitors of bursicon-induced Drosophila LGR2 receptor cAMP signaling | HEK293 LGR2, CRE-luciferase, bursicon-stimulated, 4 h | inhibition, % at 9.99 µM | actives 0.35% (n = 380,000);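 active means drop in luminescence signal, shown as inhibition above about 50% in the replicate tests, limit read from the data, passing the limit was not always enough; inconclusive means probably only some replicates passing the limit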;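 further: agonist challenge used bursicon conditioned medium at about half maximal strength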
TWEAK-Fn14 inh: TWEAK-Fn14 signaling inhibition. TWEAK-stimulated Fn14 reporter cells, luciferase luminescence, 8 h. inhibition, % at 10 µM. actives 2% (n = 360,000). AID 1159606; in the data active means inhibition above about 50%
A number is an active result; - = inactive; ? = inconclusive; . = no result shown. Sampled rows, rich in hits. Any-hit rate of the full collection: about 3.6%.

SMILES	TROY NFkB inh	HSF-1 act	LMP1 NFkB inh	HSF1 inh	LGR2 antag	TWEAK-Fn14 inh
Cc1ccccc1N=C1NN=C(c2ccccc2F)CS1	57.0	-	-	-	.	68.4
COc1ccc2nc(Nc3nc(CSc4nnnn4-c4ccccc4)cc(=O)[nH]3)nc(C)c2c1	-	-	-	-	.	57
Cc1nc2c(-c3ccc(F)cc3)cnn2c(N)c1-c1ccccc1	94	-	-	-81	64	104
O=C(Nc1nc(-c2ccccn2)cs1)c1ccc(S(=O)(=O)N2CCCCC2)cc1	.	-	.	-	.	.
Cc1onc(-c2ccccc2Cl)c1C(=O)Nc1ccc(-c2nnc3n2CCCCC3)cc1	-	-	-	-	.	99
O=C(Nc1ccc2c(c1)OCCO2)C(c1ccnc2ccccc12)N1CCN(c2ccc(F)cc2)CC1 (stereo unspecified)	-	.	.	.	-	-
COC(=O)c1sccc1N/N=C/c1ccc(OC)c(OC)c1OC	-	-	-	-	-	-
COCCCn1c(-c2ccco2)nc2ccccc2c1=O	-	-	-	-68	.	-
Cc1cc(Br)ccc1NC(=O)CN(C)C(=O)C1CCN(c2ncnc3sc(C)c(C)c23)CC1	-	.	-	.	-	59
C=C1CCC[C@]2(C)C[C@H]3OC(=O)C(CN4CC(C)OC(C)C4)[C@H]3C[C@@H]12 (stereo partly specified)	-	-	-	-	-	-
CCCN(C)C[C@@H]1Oc2cc(C#Cc3cccnc3)ccc2S(=O)(=O)N([C@H](C)CO)C[C@@H]1C	.	.	.	.	-	.
CC(C)C(=O)NC(c1cccc([N+](=O)[O-])c1)c1ccc2cccnc2c1O (stereo unspecified)	-	-	52	-	-	-
CN(C)c1ccc(-c2nc3ccccc3n2C)cc1	-	-	49.6	-	73.9	-
CCc1cc(SC#N)cc(C)c1N	57.4	-	-	-	-	-
O=C(NCc1ccncn1)[C@@H]1[C@@H](CO)[C@@H]2Cn3c(ccc(-c4ccccc4)c3=O)[C@@H]2N1CC1CC1	.	.	.	.	-	.
CSc1oc(-c2ccc(F)cc2)nc1S(=O)(=O)c1ccc(F)cc1	-	-	89	-	-	-
Cc1sc(-c2ccccn2)nc1OC(=O)c1cccc(Cl)c1Cl	-	-	-	-	.	-
C[C@@H]1CN([C@H](C)CO)C(=O)c2cc(C#CCN(C)C)cnc2O[C@@H]1CN(C)Cc1ccccn1	.	.	.	.	-	.
O=C(c1cc(S(=O)(=O)NCc2ccco2)ccc1Br)N1CCOCC1	-	.	71	.	-	-
CO[C@H]1CN(C)C(=O)c2cc(NS(C)(=O)=O)ccc2OC[C@@H](C)N(CC2CC2)C[C@@H]1C	.	.	.	.	-	.
O=C(Nc1ccc(Cl)c(Cl)c1)c1cccc(S(=O)(=O)NCc2cccnc2)c1	63.6	-	-	-	-	89.5
O=C(NN1C(=O)C2C(C1=O)C1C=CC2C12CC2)c1ccc(Cl)cc1 (stereo unspecified)	-	65.3	-	-	-	-
C/C(CC(=O)Nc1cccc(Cl)c1Cl)=N\NC(=O)c1ccccc1N	-	55	-	-	-	-
COCCN1C(=O)/C(=C/c2ccc(Oc3ccc([N+](=O)[O-])cn3)c(OC)c2)SC1=Nc1ccccc1	-	-	-	-	.	-
C[C@@H]1CN([C@H](C)CO)C(=O)c2cccc(NC(=O)Nc3cccc4ccccc34)c2O[C@@H]1CN(C)S(=O)(=O)c1cn(C)cn1	.	.	.	.	-	.
SMILES	TROY NFkB inh	HSF-1 act	LMP1 NFkB inh	HSF1 inh	LGR2 antag	TWEAK-Fn14 inh
CO[C@@H]1CN(C)C(=O)c2ccc(NC(C)=O)cc2OC[C@@H](C)N(C(=O)c2ccncc2)C[C@H]1C	.	.	.	.	-	.
COc1ccc(N2C(=O)CC(Nc3ccc(C)cc3)C2=O)cc1 (stereo unspecified)	-	-	-	-	.	-
COc1cc(C(O)P(=O)(OC2CCCCC2)c2ccc(N(C)C)cc2)cc(OC)c1OC (stereo unspecified)	-	57	-	-	.	-
O=C(/C=C/c1cccc(O)c1)c1ccc(N2CCOCC2)cc1	-	74.0	-	-	-	-
Cc1onc(-c2ccccc2)c1C(=O)Nc1ccccc1N1CCOCC1	-	-	-	-	.	-
Cc1cccc(NC(=S)NC(=O)Cc2ccccc2)c1C	-	-	-	-	-	-
c1ccc2c(c1)CCCC2C1=NCCN1 (stereo unspecified)	-	-	79	-	.	-
Cc1c(C)n(CCCN(C)C)c2ncnc(Nc3ccccc3)c12	-	-	-	-	-	-
CCc1ccc(Nc2n[n+](-c3ccccc3)c(-c3c(Cl)cccc3Cl)s2)cc1	59	-	44	-	-	52
CCCCS(=O)(=O)N1CCCC(C(=O)Nc2ccc(Cl)cn2)C1 (stereo unspecified)	-	-	-	-	-	85.5
Cc1ccc(S(=O)(=O)Nc2ccc3c(c2)C(=O)N([C@@H](C)CO)C[C@@H](C)[C@H](CN(C)Cc2ccc4c(c2)OCO4)O3)cc1	.	.	.	.	-	.
CC(=O)C1=C(C)NC(SCC(=O)c2ccc(Cl)cc2)=C(C#N)C1c1ccco1 (stereo unspecified)	-	-	-	-	.	-
CCOc1cc(/C=N/NS(=O)(=O)c2ccccc2)ccc1OS(=O)(=O)c1ccc(C)cc1	-	-	-	-	.	-
CCC(=O)Nc1ccc2c(c1)C(=O)N(C)[C@H]1CC[C@H](CC(=O)NCc3ccc(OC)cc3)O[C@@H]1CO2	.	.	.	.	-	.
CCOC(=O)c1sc(NC(=O)c2cccc(S(=O)(=O)N3CCc4ccccc43)c2)c(C#N)c1C	53	-	-	-	-	-
COc1ccc(OCC(=O)Nc2ccc3c(c2)nc(CCN2CCN(c4ccccn4)CC2)n3C)cc1	-	.	-	.	-	-
O=C(CSc1ncccc1-c1nc2ccccc2[nH]1)N1CCc2ccccc21	62	-	-	-	-	67
C[C@@H]1CCCCO[C@@H](CN(C)Cc2ccc(C(F)(F)F)cc2)[C@H](C)CN([C@@H](C)CO)C(=O)c2cc(NC(=O)Nc3ccc4c(c3)OCO4)ccc2O1	.	.	.	.	-	.
CS(=O)(=O)c1ccc(NC(=O)c2ccc3c(c2)S(=O)(=O)N=C2CCCCCN23)cc1	-	-	-	-54	-	-
COc1ccccc1C(=O)NC(=S)N1CCCc2ccccc21	-	-	-	-61	-	59
Cc1ccc(-c2nc3c(c(=O)[nH]c(=O)n3Cc3ccccc3)n2C)o1	-	.	-	.	-	-
CC(=O)N(C)C[C@@H]1Oc2cc(C#Cc3ccccn3)ccc2S(=O)(=O)N([C@H](C)CO)C[C@@H]1C	.	.	.	.	-	.
CN(C)c1ccc(-c2nnc(-c3cccs3)o2)cc1	-	-	-	-	-	62.8
O=C(C[C@@H]1C[C@@H]2c3cc(NC(=O)c4ccc5c(c4)OCO5)ccc3O[C@@H]2[C@H](CO)O1)NCc1ccccn1	.	.	.	.	-	.
Cc1cc(C(=O)Nc2sc3c(c2C#N)CCC(C)C3)cs1 (stereo unspecified)	-	74.4	-	-	.	-
C/C=C/c1ccc2c(c1)O[C@@H](CN(C)C(=O)Nc1cccc(F)c1)[C@H](C)CN([C@@H](C)CO)S2(=O)=O	.	.	.	.	-	.
CCN(CC)C(=O)c1cc(-c2ccc(Br)cc2)on1	-	58	-	-	-	-
CS(=O)(=O)n1nc(OC(=O)c2cccc3ccccc23)cc1N	-	-	-	-	.	56
O=C(CSC1CS(=O)(=O)c2cc([N+](=O)[O-])ccc21)NNC(=O)c1ccc(Cl)cc1 (stereo unspecified)	-	61	-	-	-	-
C[C@H]1CCCCO[C@@H](CN(C)S(=O)(=O)c2cn(C)cn2)[C@@H](C)CN([C@@H](C)CO)C(=O)c2cc(NC(=O)Nc3ccc(C(F)(F)F)cc3)ccc2O1	.	.	.	.	-	.

Source: PubChem
